Source: PubChem BioAssay
Rows were chosen to be rich in hits. Some 1.8% of all compounds tested hit in one or more screens of this group.
PfHsp40 rescue = restores yeast growth despite PfHsp40 toxicity; S. cerevisiae expressing PfHsp40, growth rescue, ATP luminescence; growth rescue, % at 12.5 µM; 340,000 tested, 0.68% active; AID 504582; in the data active = growth rescue above about 28%, passing the limit was not always enough;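 also: yeast W303a lacking pdr1 and pdr3 grown in galactose medium; growth measured after three days at 30 °C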
SSB-PriA inh = inhibitors of Klebsiella pneumoniae PriA binding to SSB C-terminal tail | inhibition, % at 33 µM | 430,000 tested, 0.6% active | AID 1272365 | AlphaScreen SSBct-PriA binding, biotinylated peptide; in the data active = inhibition mostly above about 37%, no sharp cut-off; inactive = mostly below about 20%
MazEF act = activators of E. coli MazEF toxin-antitoxin RNase | P0AE70 | FAM/BHQ RNA-DNA oligo cleavage fluorescence, 5 h | activation, % at 20 µM | 350,000 tested, 0.32% active | AID 504720; in the data active = activation above about 50%
PrP UTR inh = suppresses PrP 5' UTR mRNA reporter expression | cell-based PrP 5' UTR mRNA reporter, plate reader | inhibition, % (test concentration not listed) | 340,000 tested, 0.35% active | AID 488862; in the data active = inhibition above about 52%
PrPC surface inh = reduces human prion protein on the cell surface | inhibition, % at 13.8 µM | 370,000 tested, 0.43% active | cell surface PrPC, TR-FRET read-out | P04156; in the data active = inhibition above about 24%
PrP 5UTR single = prion 5' UTR mRNA inhibition, cherry-pick retest. 1,100 tested, 48% active. inhibition, % at 2.5 µM. cell-based prion protein 5' UTR reporter, plate reader. shares compounds with PrP UTR inh; in the data active = inhibition above about 54%
PrPC TRFRET cf = confirmation of inhibitors of cell surface human prion protein | shares compounds with PrPC surface inh | cell surface PrPC level, TR-FRET | inhibition, % at 13.8 µM | 1,500 tested, 65% active | AID 743200; in the data active = inhibition above about 25%
LD9 tox = counter-screen for PrPc inhibitors: cytotoxicity in LD9 cells; shares compounds with PrPC surface inh; luminescence viability; inhibition, % at 13.8 µM; 1,500 tested, 29% active; AID 743201; in the data active = inhibition above about 9.5%
A number is an active result.

`CCn1ncc(-c2ccnc3cc(C(=O)O)nn23)c1C` gave PfHsp40 rescue inactive, SSB-PriA inh inactive, MazEF act inactive, PrP UTR inh inactive and PrPC surface inh inactive.
CCc1cc2ccccc2nc1SCC(=O)Nc1cc(C)on1 was read as PfHsp40 rescue inactive, SSB-PriA inh inactive, MazEF act inactive, PrP UTR inh inactive, PrPC surface inh 29.9, PrPC TRFRET cf 68.8 and LD9 tox inactive.
For COc1ccc(C2NCCc3c2[nH]c2ccccc32)cc1COc1ccc(F)cc1 (centres undefined) the results were PfHsp40 rescue inactive, SSB-PriA inh inactive, MazEF act inactive, PrP UTR inh inactive and PrPC surface inh inactive.
Screening CC1CCN(c2ccc3nnc(CCC(=O)N4CCN(c5ccc(F)cc5)CC4)n3n2)CC1 returned PfHsp40 rescue inactive, SSB-PriA inh inactive, MazEF act inactive, PrP UTR inh inactive, PrPC surface inh 40.2, PrPC TRFRET cf inactive and LD9 tox inactive.
Screening CC1(C(=O)O)CC12c1ccccc1-c1ccccc12 (centres undefined) returned PfHsp40 rescue inactive, SSB-PriA inh inactive, MazEF act inactive, PrP UTR inh 62, PrPC surface inh inactive and PrP 5UTR single inactive.
`CC(C)(C)c1csc(NC(=O)Cc2cccs2)n1` gave PfHsp40 rescue inactive, SSB-PriA inh inactive, MazEF act inactive, PrP UTR inh inactive and PrPC surface inh inactive.
O=c1oc2cc(O)c(Cl)cc2c2ccccc12 was read as PfHsp40 rescue inactive, SSB-PriA inh inactive, MazEF act inactive, PrP UTR inh inactive and PrPC surface inh inactive.
For CCc1ccc(C(=O)NNC(=O)CC2OC(=O)c3ccccc32)cc1 (centres undefined) the results were PfHsp40 rescue inactive, SSB-PriA inh inactive, MazEF act inactive, PrP UTR inh inactive and PrPC surface inh inactive.
Screening CCN(CC)C(=S)Nc1ccc(OC)cc1 returned PfHsp40 rescue inactive, SSB-PriA inh inactive, MazEF act inactive, PrP UTR inh 55, PrPC surface inh inactive and PrP 5UTR single inactive.
`O=C(NC(=O)N1CCN(Cc2ccccc2)CC1)c1ccccc1` gave SSB-PriA inh inactive.
Screening CCC1CN2CCc3cc(OC)c(OC)cc3C2CC1CC1NCCc2c1[nH]c1ccc(O)cc21 (centres undefined) returned PfHsp40 rescue inactive, SSB-PriA inh inactive, MazEF act inactive, PrP UTR inh 82.4, PrPC surface inh 86.9, PrP 5UTR single 87.0, PrPC TRFRET cf 99.6 and LD9 tox 43.2.
For CCN(C[C@H]1N[C@@](Cc2ccccc2)(C(=O)OC)[C@H]2C(=O)N(Cc3ccccc3)C(=O)[C@@H]12)S(=O)(=O)c1ccc(C(F)(F)F)cc1 the results were PfHsp40 rescue inactive, SSB-PriA inh inactive, MazEF act inactive, PrP UTR inh 86, PrPC surface inh inactive and PrP 5UTR single inactive.
For O=C(Nc1ccc2c(c1)OCCO2)c1csc2nc(-c3ccc(F)cc3)cn12 the results were SSB-PriA inh inactive.
For COc1ccc(CC(=O)Oc2ccccc2[N+](=O)[O-])cc1 the results were PfHsp40 rescue inactive, SSB-PriA inh inactive, MazEF act inactive, PrP UTR inh inactive and PrPC surface inh inactive.
Cn1c(=O)[nH]c(=O)c2c1nc(SCC(N)=O)n2Cc1cccc(Br)c1 was read as PfHsp40 rescue inactive, SSB-PriA inh inactive, MazEF act inactive, PrP UTR inh inactive and PrPC surface inh inactive.
`COCCn1c(SCc2nnc(-c3ccccc3)o2)nc2sc3c(c2c1=O)CCC3` gave PfHsp40 rescue inactive, SSB-PriA inh inactive, MazEF act inactive, PrP UTR inh inactive and PrPC surface inh inactive.
O=C(CSc1ncnc2ccccc12)Nc1cccc(S(=O)(=O)N2CCCC2)c1 was read as PfHsp40 rescue inactive, SSB-PriA inh inactive, MazEF act inactive, PrP UTR inh 85.1, PrPC surface inh 70.4, PrP 5UTR single inactive, PrPC TRFRET cf 73.3 and LD9 tox inactive.
Screening CCOC(=O)NC(=O)CSc1cc(C)c2cc(C)cc(C)c2n1 returned PfHsp40 rescue inactive, SSB-PriA inh inactive, MazEF act inactive, PrP UTR inh inactive, PrPC surface inh 42.3, PrPC TRFRET cf 57.5 and LD9 tox inactive.
Screening CC1CCC/C=C/C2CC(O)CC2C(O)/C=C/C(=O)O1 (centres undefined) returned PfHsp40 rescue inactive, MazEF act inactive, PrP UTR inh 83, PrPC surface inh 89, PrP 5UTR single 88, PrPC TRFRET cf 95 and LD9 tox inactive.
`CCOc1ccc(C(=O)O/N=C(\N)c2ccccn2)cc1` gave PfHsp40 rescue inactive, SSB-PriA inh inactive, MazEF act inactive, PrP UTR inh 84, PrPC surface inh inactive and PrP 5UTR single 92.
Screening Cc1cc(=O)c2cc(Br)ccc2n1CC(=O)NCc1ccccc1 returned PfHsp40 rescue inactive, SSB-PriA inh inactive, MazEF act inactive, PrP UTR inh inactive and PrPC surface inh inactive.
Screening CC(=O)NC(CSc1cc(C)nc2ccc(Br)cc12)C(=O)O (centres undefined) returned PfHsp40 rescue inactive, SSB-PriA inh inactive, MazEF act inactive, PrP UTR inh inactive, PrPC surface inh 32, PrPC TRFRET cf 57 and LD9 tox inactive.
For Cc1ccc(CN2CCCCC(NC(=O)c3ccc(COc4ccccc4)cc3)C2=O)cc1 (centres undefined) the results were PrPC surface inh 25, PrPC TRFRET cf inactive and LD9 tox inactive.
CCN(CCCl)c1cc(CN(C)C)cc(NC(=O)c2ccc(C(=O)Nc3cc(CN(C)C)cc(N(CC)CCCl)c3)cc2)c1 was read as PfHsp40 rescue inactive, SSB-PriA inh inactive, MazEF act inactive, PrP UTR inh 95, PrPC surface inh inactive and PrP 5UTR single 91.
`O=c1oc2ccccc2cc1-c1cn2ccccc2n1` gave PfHsp40 rescue inactive, SSB-PriA inh inactive, MazEF act inactive, PrP UTR inh 81, PrPC surface inh inactive and PrP 5UTR single inconclusive.
Cc1cc(C)c2nc(SC(C)C#N)cc(C)c2c1 (centres undefined) was read as PfHsp40 rescue inactive, SSB-PriA inh inactive, MazEF act inactive, PrP UTR inh inactive and PrPC surface inh inactive.
Cc1ccc([C@@H]2[C@@H]3C(=O)N(c4ccccc4)C(=O)[C@@H]3[C@]3(C)C(=O)N(Cc4ccccc4)CC(=O)N23)o1 was read as PfHsp40 rescue inactive, SSB-PriA inh inactive, MazEF act inactive, PrP UTR inh inactive and PrPC surface inh inactive.
For COc1ccc2nc3cc(Cl)ccc3c(Nc3cc(CN4CCCC4)c(O)c(CN4CCCC4)c3)c2n1 the results were PrPC surface inh 45, PrPC TRFRET cf 42 and LD9 tox 37.
